# This is part of a sample that, as a whole, favours compounds with a hit. Of some 83,000 tested, about 20% had one in any assay.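 Plates (96-well) were seeded with cells, treated with compound at one concentration, and incubated for 48 hours before percent growth was determined.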 A number with no mark means an inactive call. Calls of active or inactive are those of the source. Rule for the calls: active = growth percent below 10; inactive = the rest.
# Legend:
# Assay in all cases: NCI-60 one-dose screen, 48 h (100 = growth as untreated, 0 = no growth, -100 = all killed)
# SR leukemia = conditions: 10 µM
# RPMI-8226 leukemia = conditions: 10 µM
# OVCAR-8 ovarian = conditions: 10 µM
# OVCAR-5 ovarian = conditions: 10 µM
# OVCAR-4 ovarian = conditions: 10 µM
# SK-OV-3 ovarian = conditions: 10 µM
# IGROV1 ovarian = conditions: 10 µM
# OVCAR-3 ovarian = conditions: 10 µM
# HS 578T breast = conditions: 10 µM
# NCI/ADR-RES ovarian = conditions: 10 µM
# T-47D breast = conditions: 10 µM
# BT-549 breast = conditions: 10 µM
# MDA-MB-435 melanoma = conditions: 10 µM
# SW-620 colon = conditions: 10 µM
# MCF7 breast = conditions: 10 µM unless noted
# HCT-116 colon = conditions: 10 µM
# HCC-2998 colon = conditions: 10 µM
# KM12 colon = conditions: 10 µM
SMILES,growth (SR leukemia),growth (RPMI-8226 leukemia),growth (OVCAR-8 ovarian),growth (OVCAR-5 ovarian),growth (OVCAR-4 ovarian),growth (SK-OV-3 ovarian),growth (IGROV1 ovarian),growth (OVCAR-3 ovarian),growth (HS 578T breast),growth (NCI/ADR-RES ovarian),growth (T-47D breast),growth (BT-549 breast),growth (MDA-MB-435 melanoma),growth (SW-620 colon),growth (MCF7 breast),growth (HCT-116 colon),growth (HCC-2998 colon),growth (KM12 colon)
O=C(CN1CCNCC1)N1CCOCC1,82.6%,99.3%,91.9%,109%,110%,110%,115%,122%,102%,107%,102%,113%,109%,108%,97.8%,103%,108%,108%
NC(=S)N/N=C/c1ccc(N)cc1,98.6%,98.8%,102%,108%,108%,100%,103%,103%,106%,102%,93.9%,96.3%,105%,104%,94.8%,94.1%,104%,103%
NC(=S)NN=C1CCCC1,88%,72.6%,68.8%,115%,74.4%,110%,93.4%,47.6%,95.5%,42.9%,40.8%,107%,103%,72.8%,21.7%,8.81% (active),97.7%,101%
COc1cccc(/C=N/NC(=S)NC2CC3CCC2C3)c1O (centres undefined),3.68% (active),46.8%,40.5%,85.1%,19.2%,46.2%,67%,6.8% (active),25.8%,15.4%,35.7%,79.8%,76.4%,57.9%,37.8%,24.8%,96.3%,69.1%
c1ccc(CN2COc3c(ccc4c3OCN(Cc3ccccc3)C4)C2)cc1,5.08% (active),21.9%,23%,41.8%,26.3%,10.1%,32.1%,24.6%,53.6%,16.6%,13.1%,12.6%,22.1%,29.8%,28.5%,22%,-14.5% (active),25.3%
CC1CCCC(CC(N)=O)CC1 (centres undefined),94.7%,88.8%,89%,104%,108%,107%,114%,102%,107%,105%,101%,116%,104%,105%,103%,98.4%,102%,107%
CCCCC1(CC)COC(CCC)OC1 (centres undefined),106%,102%,101%,95.9%,115%,104%,129%,108%,109%,105%,104%,106%,118%,110%,96.6%,98.8%,98.1%,104%
CC(C)=CC(=O)OC(=O)C=C(C)C,94.7%,109%,99.7%,104%,119%,96.8%,106%,101%,120%,117%,105%,105%,107%,110%,94.7%,109%,117%,102%
CC(=O)NC(N)=S,90.4%,103%,104%,116%,111%,118%,121%,119%,115%,110%,124%,117%,117%,101%,86.5%,111%,100%,107%
Cc1cccc(CO)c1,109%,114%,101%,107%,103%,107%,115%,98.9%,101%,106%,98.8%,106%,108%,103%,96.6%,104%,112%,97%
CCOC(=O)C1OC1c1ccccc1 (centres undefined),98.7%,113%,106%,102%,101%,99%,108%,101%,115%,106%,98.8%,102%,107%,107%,96%,98.6%,108%,100%
CC(=O)OCC(=O)[C@@]1(O)CC[C@H]2[C@@H]3CC[C@@H]4C[C@H](O)CC[C@]4(C)[C@H]3C(=O)C[C@@]21C,95.2%,95.1%,107%,112%,116%,109%,93.3%,122%,100%,110%,108%,102%,103%,103%,108%,99.9%,97.5%,112%
CCOC(=O)Nc1cc2c(c(N)n1)N=C(c1ccccc1)CO2,6.89% (active),29.3%,14.5%,57.4%,49.4%,22.8%,25.2%,-28.2% (active),50.1%,13.4%,72.3%,49.7%,4.31% (active),26.2%,20.4%,6.32% (active),23.5%,5.46% (active)
Nc1ccc(N=Nc2ccc(S(=O)(=O)O)cc2)c2ccccc12,96.9%,98%,103%,106%,103%,72.2%,94.1%,99%,96.6%,97.3%,57.3%,102%,98.6%,88.7%,91.4%,89%,88.3%,99.2%
Cc1cccc([N+](=O)[O-])c1Cl,117%,103%,99.6%,96.4%,109%,107%,112%,106%,98.1%,92.8%,103%,100%,91.4%,100%,105%,108%,86.1%,104%
CN(C)c1ccc(CNC(C(=O)c2ccccc2)c2ccccc2)cc1 (centres undefined),90.8%,94.4%,95.9%,110%,99.1%,103%,98.2%,114%,46.1%,101%,98.9%,98%,107%,101%,107%,50.8%,106%,98.6%
Cc1cccc(C(=O)N(C(C)C)C(C)C)c1,110%,93.1%,100%,98%,104%,92.4%,103%,107%,90.6%,102%,83.9%,105%,106%,96.4%,98.9%,94.7%,109%,104%
CC(=O)OCC1CCCO1 (centres undefined),102%,119%,110%,110%,102%,92%,113%,114%,94.2%,105%,93.1%,107%,100%,87.3%,94.2%,105%,84.8%,102%
